# The list is not random: actives were taken first. Their share in the collection is about 2.6%.
# GLP1R ag: qHTS of GLP-1 Receptor Agonists | HEK293 GLP-1R CRE-luciferase, luminescence, 4-6 h; cells express a hypersensitive GLP-1R form | 380,000 tested, 0.007% active | Potency, µM (titrated, usually from 45.6 µM), for the others: at the top dose activation, most hits filed as activators; also: % of control where 0% means no effect
# Target sequence (P43220 whole entry, looked up): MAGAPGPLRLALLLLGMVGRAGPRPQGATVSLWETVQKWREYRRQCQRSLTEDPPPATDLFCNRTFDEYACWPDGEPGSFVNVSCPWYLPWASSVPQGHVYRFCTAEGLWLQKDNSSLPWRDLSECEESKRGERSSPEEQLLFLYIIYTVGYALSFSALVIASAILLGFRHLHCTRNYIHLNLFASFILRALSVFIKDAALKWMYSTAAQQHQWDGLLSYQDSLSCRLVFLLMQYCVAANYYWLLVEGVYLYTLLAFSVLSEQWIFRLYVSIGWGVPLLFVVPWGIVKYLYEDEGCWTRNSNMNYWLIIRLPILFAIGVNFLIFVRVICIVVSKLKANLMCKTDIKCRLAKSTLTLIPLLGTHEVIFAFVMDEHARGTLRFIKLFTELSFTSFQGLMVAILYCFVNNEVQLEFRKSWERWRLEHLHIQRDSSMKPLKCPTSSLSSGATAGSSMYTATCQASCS
# GLP1R inv ag: qHTS of GLP-1 Receptor Inverse Agonists (Inhibition Mode); Glucagon-like peptide 1 receptor (Homo sapiens), P43220; HEK293 GLP-1R CRE-luciferase, luminescence, 24 h; GLP-1R form is constitutively active; Potency, µM (highest dose often 38.3 µM), without a hit: at the highest dose activity change, negative = inhibition, hits mostly inhibitors; 410,000 tested, 1.6% active; also: % is scaled to controls: 0 for no effect and ±100 for the full control effect; nearly all actives have a fitted effect of over 55% in size
#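 qHTS in 1536-well format: reporter HEK293 cells expressing constitutive GLP-1R activity in DMEM + 10% Nu serum, 24 hr with compounds at 37 deg C, luminescence read after 12 min with detection reagent.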
# BRCA1 expr up: qHTS Assay to Identify Small Molecule Activators of BRCA1 Expression; MCF7-BRCA1-FFLuc reporter, luminescence, 48 h; response scale: scaled: vehicle 0%, 10 µM genistein 100%; Potency, µM (series often up to 46.1 µM), for the others: top-dose activation, actives largely listed as activators; 380,000 tested, 1.1% active; AID 624202, 2012; also: nearly all actives have a fitted effect of over 80% in size
#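 Quantitative HTS in MCF7 cells stably reporting BRCA1 expression via firefly luciferase. Compound treatment lasts 48 h at 37 °C in phenol-red free MEM. Activation is expressed relative to genistein at 10 microM and DMSO.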
# HEK293 tox: qHTS of GLP-1 Receptor Inverse Agonists: Cytotox Screen; HEK293 cAMP-luciferase reporter cells, luminescence, 24 h; 410,000 tested, 0.13% active; Potency, µM (top dose mostly 38.3 µM), for inactives: top-dose activity change, negative = inhibition, actives largely listed as inhibitors;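 also: loss of luciferase light is scored as toxicity; % is scaled to controls: 0 for no effect and ±100 for the full control effect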
#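 Cells in DMEM/10% Nu serum/1% pen-strep, 1536-well format. Pre-incubated 12 h, dosed with 23 nL compound, incubated a further 24 h. Luciferase detection, 12 min at room temp, luminescence.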
# * marks the source's active call; other numbers are inactive results; ? = inconclusive; . = no result given; [ ] = another dose, or the depositor's remark. Calls follow the shape of the dose curve; as a rule, active = well fitted curve in the direction sought with a large enough effect; inconclusive = small, poorly fitted or top-dose-only effect, or another doubt; inactive = no such curve, though single readings can be large; an effect the other way counts as inactive or inconclusive. Potency is read from the fitted curve at half-maximal effect.
SMILES,GLP1R ag,GLP1R inv ag,BRCA1 expr up,HEK293 tox
O=C(CC(=O)Nc1ccccc1F)Nc1ccccc1F,16%,14%,-22%,-1%
Cc1ccc(C(=O)N2CCc3ccccc32)cc1,3%,?,11µM*,2%
CC(C)CNC(=S)NC(=O)c1ccc([N+](=O)[O-])cc1,-6%,10µM*,47%,?
CCOc1ccccc1CN1CCN(Cc2cc3ccccc3[nH]2)CC1CCO (stereo not drawn),13%,10µM*,-52%,-25%
Cn1c(-c2ccccc2O)cc2ccccc21,1%,10µM*,-9%,-9%
CC(/C=N/N1CCN(c2ccccc2)CC1)=C\c1ccccc1,-10%,0%,23%,4%
O=[N+]([O-])c1ccc(O)c(/C=N/NC(=S)Nc2ccc(Cl)cc2Cl)c1,0%,2µM*,-60%,-28%
O=C(C[n+]1ccccc1)N/N=C/c1ccc(F)cc1,0%,4%[7.66 µM],21%,-2%[7.66 µM]
CCC(CC)C(=O)N1N=C(c2ccc(NS(C)(=O)=O)cc2)CC1c1ccc(C)cc1 (stereo not drawn),15%,8.9µM*,-45%,-27%
O=C(Cc1coc2cc3c(cc12)CCC3)NC1CCCCCCC1,0%,?,15%,0%
CCCCNc1c(-c2ccc(OC)c(SC3CCCCC3)c2)nc2ccc(C)cn12,-5%,7%,-89%,4%
Cc1ccc(CSc2ncnc3c2cnn3-c2ccc(C)cc2)cc1,0%,15%,4.5µM*,-16%
CC1=CC(=C(c2ccc(N)cc2)c2ccc(N)cc2)C=CC1=N,-5%,.,-58%,.
CC1=NN(C(=O)COc2ccccc2C)C(O)(c2ccc(Cl)cc2)C1 (stereo not drawn),-5%,10µM*,-38%,?
CC[n+]1c(/C=C2\Sc3ccccc3N2C)ccc2cccc(C)c21,-3%,13µM*,-76%,?
O=C(NCCc1cccs1)c1ccc(Cl)cc1,-1%,10µM*,?,-8%
CC(C)(C)S(=O)(=O)N1C[C@@H]2CC/C=C\C/C=C\2[C@H]1CCO,-4%,5µM*,5%,-4%
COC(=O)c1cnc(SCc2ccc(Cl)cc2)n1C,7%,1%[7.66 µM],11µM*,-1%[7.66 µM]
COCCNC(=O)c1cc2sc3ccccc3c2s1,1%,-19%,87%,-15%
Cn1c(O)c(N=NC(=O)c2ccccc2O)c2ccccc21,4%,2%,43%,6%
c1ccc(CN2CCN(c3nc(-c4ccccc4)nc4ccccc34)CC2)cc1,0%,3.5µM*,-27%,5%
CCOC(=O)c1nn(-c2ccc(F)cc2)cc1O,9%,39%,?,-3%
Cc1ccc(C)c(OCc2cc(C(=O)N3CCN(c4ccccc4C)CC3C)no2)c1 (stereo not drawn),-7%,2.5µM*,72%,8%
Cc1ccc2c(c1)CCCN2C(=O)c1cnn2c1NC(=C1CC1)C=C2C(F)F,.,.,-46%,.
C1=Cc2ccccc2/C1=C/c1ccc2c(c1)OCO2,.,.,58%,.
SMILES,GLP1R ag,GLP1R inv ag,BRCA1 expr up,HEK293 tox
O=C(CNC(=S)NC(=O)C1CCCCC1)c1ccccc1,7%,14%,6.3µM*,12%
O=C(NCc1ccc(F)cc1)C1CCCN(S(=O)(=O)c2ccc(Br)s2)C1 (stereo not drawn),9%,?,-28%,6%
Cc1ccc(O)c(N/C=C/C(=O)c2ccc(F)cc2)c1,19%,?,6.3µM*,-2%
Cc1cc2nc(C3CCN(CC4COc5ccccc5O4)CC3)[nH]c2cc1C (stereo not drawn),-5%,10µM*,-48%,-23%
Cc1ccc2cc(CCNC(=O)c3ccco3)c(=O)[nH]c2c1,-4%,5%,13µM*,1%
CCc1ccc(C(C)NC(=S)NC2CCCCC2)cc1 (stereo not drawn),-3%,?,-3%,-26%
COc1ccc(OCCSc2ncnc3nc[nH]c23)cc1,11%,27%,?,8%
Cc1cc(C)nc(NC(=O)Nc2ccc(F)cc2F)n1,-1%,11%,4µM*,-21%
Cc1ccc(S(=O)(=O)N2CCCCC2)cc1C(=O)OC(C)C(=O)NCC1CCCCC1 (stereo not drawn),6%,7.1µM*,-56%,-4%
C[N+]1(C)CCC(OC(=O)CC(O)(c2ccccc2)C2CCCC2)C1 (stereo not drawn),-4%,.,.,.
Cc1ccc(C(c2nc3ccccc3[nH]2)n2c(-c3ccccc3)nc3ccccc32)cc1 (stereo not drawn),-1%,-25%,4.5µM*,4%
c1ccc(CCNc2ncnc3c2cnn3-c2ccccc2)cc1,12%,?,4.5µM*,?
CCOc1ccc(/C=C/c2nc(C#N)c(N3CCN(c4ccccc4)CC3)o2)cc1,.,6%,.,3%
O=C(Cn1cnc2c(oc3ccccc32)c1=O)Nc1ccc(F)cc1F,.,5%,.,35%
COc1cccc(NC(CNS(=O)(=O)c2ccc(Cl)cc2)c2ccccc2)c1 (stereo not drawn),.,10µM*,.,?
COc1ccc(-n2cc(-c3ccccc3)c3c(N4CCOCC4)ncnc32)cc1,8%,3.5µM*,-82%,-15%
O=C(CN1CCC(n2nnc3cc(C(F)(F)F)ccc32)CC1)Nc1ccc2c(c1)OCCO2,-8%,?,1%,?
O=C(NC(=S)Nc1ccc(O)cc1)c1ccccc1Cl,16%,-11%,?,-18%
COC(=O)c1ccc(C23CC4(C2)[C@H](CN(Cc2cccnc2)[C@@H]4c2ccccc2)C3c2ccc(C(F)(F)F)cc2)cc1 (stereo partly drawn),4%,?,0%,-21%
COc1ccc(-c2cc(NC=O)c3ncc(-c4cnn(C)c4)n3c2)cc1,?,13%,0%,-8%
CC(C)Oc1ccc(CNC(=O)C2CCCCN2S(=O)(=O)c2ccc(F)cc2)cc1 (stereo not drawn),.,?,.,2%
OCC1(Cc2ccc(Cl)cc2)CCN(CCCc2ccccc2)CC1,2%,?,-15%,?
COc1ccc(OC)c(NC(=O)CN(c2ccc(C(C)C)cc2)S(=O)(=O)c2c(C)noc2C)c1,0%,?,-77%,-17%
O=C(C[n+]1ccccc1Br)c1ccc(F)cc1,.,.,30%,.
CCc1ccc2c(c1)c(=O)c(C(=O)c1ccc(C)cc1)cn2CC(=O)Nc1ccc2c(c1)OCCO2,0%,2%,5%,-9%
Cc1c(CN(C)C)c2c(n1C)C(=O)c1ccc(Br)cc1-2,0%,132%,-53%,8.9µM*
O=C(NCc1ccccn1)c1cc(Cl)ccc1OCc1ccccc1,4%,3.5µM*,-34%,1%
Cc1ccc(NC(=S)NC(NC(=O)c2ccccc2)C(Cl)(Cl)Cl)c(C)c1 (stereo not drawn),-23%,3.5µM*,-87%,?
